Results with a measured potency or affinity are listed apart.

One experiment deals with Staphylococcus aureus. As to conditions: Concentration 32 ug.mL-1;; ASSAY_TEST Inhibition of Bacterial Growth; detection method Absorption (OD600); MEDIA CAMHB; plate type 384well; NBS; CORNING #3640; time 18 hr.
As a reminder, the Inhibition is the relative decrease from the control value, in per cent. In the case of `Cc1nnc2ccc(S(=O)(=O)N(Cc3ccccc3)c3ccc(Cl)cc3)cn12`, the Inhibition stood at 1.7%.

For `Cc1ccc(-c2ccc3nnc(CCC(=O)N4CCN(C(=O)c5ccco5)CC4)n3n2)cc1C`, the Inhibition was 7.73%.

As for `CCc1ccc(N(Cc2cccc(OC)c2)S(=O)(=O)c2cccn3cnnc23)cc1`, the Inhibition was 17.37%.

Take `COc1cc(OC)c(NC(=O)Cn2nc3c(Sc4cccc(C)c4)nccn3c2=O)cc1Cl`: the Inhibition was found to be 10.36%.

Consider `Cc1cc(C)c(NC(=O)Cn2nc3c(SCc4ccc(Cl)cc4)nccn3c2=O)c(C)c1`, for which the Inhibition is on record as 3.14%.

In the case of `COc1cccc(Sc2nc3ccccc3n3c(=O)n(CC(=O)Nc4cccc(C#N)c4)nc23)c1`, the Inhibition is 2.4%.

Turning to `Cc1ccc(C)c(CN(c2ccc(F)c(F)c2)S(=O)(=O)c2cccn3cnnc23)c1`, the Inhibition was 5.14%.

As for `CCc1ccccc1NC(=O)Cn1nc2c(Sc3ccccc3CC)nccn2c1=O`, the Inhibition is 13.37%.

On to `Cc1ccc(-c2ccc3nnc(CCC(=O)NCc4ccc(Br)cc4)n3n2)cc1`, for which the Inhibition is recorded as 14.28%.

Consider `Cc1cc(C)cc(NC(=O)Cn2nc3c4cc(-c5ccc(C)c(C)c5)nn4ccn3c2=O)c1`, for which the Inhibition turned out to be 5.77%.

Regarding `Cc1cccc(Sc2nccn3c(=O)n(CC(=O)N4CCN(c5ccc(F)cc5)CC4)nc23)c1`, the Inhibition is -10.95%.

In the case of `CCOc1ccc(NC(=O)Cn2nc3c(Oc4cccc(OC)c4)nccn3c2=O)cc1`, the Inhibition amounted to 13.11%.

In the case of `Cc1ccc(NC(=O)Cn2nc3c(N4CCOCC4)nc4ccccc4n3c2=O)cc1C`, the Inhibition came to 6.57%.

Consider `CSc1cccc(NC(=O)Cn2nc3c(SC4CCCCC4)nccn3c2=O)c1`, for which the Inhibition is reported as -5.93%.

Take `CCOC(=O)c1cccc(NC(=O)CSc2nnc3ccc(C(=O)Nc4cccc(F)c4)cn23)c1`: the Inhibition stood at 5.02%.

On to `CCOc1ccc(NC(=O)Cn2nc3c(Sc4ccccc4)nccn3c2=O)cc1`, for which the Inhibition is on record as 1.52%.

Consider `COc1ccc(NC(=O)C(C)Sc2nnc3c(=O)n(-c4ccc(C)c(C)c4)ccn23)cc1` (stereo not given), for which the Inhibition amounted to 7%.

Consider `CCc1ccc(N(Cc2ccccc2)S(=O)(=O)c2cccn3cnnc23)cc1`, for which the Inhibition came to 5.64%.

For `Cc1ccc(-c2cc3c4nn(CC(=O)NCc5ccccc5)c(=O)n4ccn3n2)cc1C`, the Inhibition is listed as -8%.

`COc1cccc(-n2ccn3c(SCC(=O)c4ccc(Br)cc4)nnc3c2=O)c1`: the Inhibition worked out at 12.63%.

Regarding `COc1ccc(CN(c2ccc(F)cc2)S(=O)(=O)c2ccc3nnc(C)n3c2)cc1F`, the Inhibition is -10.32%.

Take `CCOC(=O)c1ccccc1NC(=O)Cn1nc2c(Oc3ccc(C)cc3)nccn2c1=O`: the Inhibition is on record as -14.8%.

Consider `Cc1ccccc1Oc1nccn2c(=O)n(CC(=O)Nc3cc(Cl)ccc3Cl)nc12`, for which the Inhibition was found to be 0.32%.

As to `CCc1nnc2c(S(=O)(=O)N(Cc3cccc(C)c3)c3cccc(Cl)c3)cccn12`, the Inhibition is on record as 2.53%.

In the case of `Cc1c(Cl)cccc1-n1ccn2c(SCC(=O)c3c[nH]c4ccccc34)nnc2c1=O`, the Inhibition is reported as -2.75%.

For `Cc1ccc(-n2ccn3c(=O)n(Cc4cccc(F)c4)nc3c2=O)cc1C`, the Inhibition was -0.24%.

`CC(C)c1nnc2c(=O)n(CC(=O)Nc3cccc(F)c3)c3ccccc3n12`: the Inhibition turned out to be 22.23%.

As for `O=C(Cn1nc2c3c4c(sc3ncn2c1=O)CCCC4)NCc1ccccc1Cl`, the Inhibition is -19.92%.

In the case of `Cc1ccc(F)cc1NC(=O)CSc1nc2ccccc2n2c(C)nnc12`, the Inhibition is 2.37%.

For the compound `Cc1nnc2c(S(=O)(=O)N(Cc3ccccc3Cl)c3ccc(F)c(F)c3)cccn12`, the Inhibition worked out at 38.47%.

In the case of `Cc1ccc(CN(c2ccc(C(C)C)cc2)S(=O)(=O)c2cccn3c(C)nnc23)cc1`, the Inhibition was 3.26%.

On to `Cc1ccc(NC(=O)CSc2nc3ccccc3n3c(C(C)C)nnc23)cc1Cl`, for which the Inhibition was -8.33%.

`CC(C)Cn1c(=O)c2sccc2n2c(=O)n(CC(=O)N(C)c3ccccc3)nc12`: the Inhibition stood at 4.88%.

On to `COc1ccccc1N1CCN(C(=O)Cn2nc3ccc(-c4ccccc4)nn3c2=O)CC1`, for which the Inhibition is -11.69%.

With `COc1ccc(NC(=O)Cn2nc3cc(C)nc(Nc4ccc(F)cc4)n3c2=O)cc1F`, the Inhibition is given as 9.09%.

In the case of `Cc1ccc(NC(=O)CSc2nnc3ccc(C(=O)Nc4cccc(F)c4)cn23)c(C)c1`, the Inhibition worked out at 12.19%.

Take `Cc1ccccc1Oc1nccn2c(=O)n(CC(=O)Nc3ccc(C#N)cc3)nc12`: the Inhibition was 8.67%.

Regarding `CC(C)c1ccc(CNC(=O)CCc2nnc3c(N4CCCCC4)nc4ccccc4n23)cc1`, the Inhibition was 3.73%.

As to `COc1ccc(-n2ccn3c(=O)n(Cc4cc(C)ccc4C)nc3c2=O)cc1Cl`, the Inhibition was found to be 5.41%.

For the compound `Cc1cc(C)c(NC(=O)Cn2nc3ccc(-c4ccc(C)c(C)c4)nn3c2=O)c(C)c1`, the Inhibition was -8.09%.

The next experiment concerns Escherichia coli. The following applies: Concentration 32 ug.mL-1;; ASSAY_TEST Inhibition of Bacterial Growth; detection method Absorption (OD600); MEDIA CAMHB; plate type 384well; NBS; CORNING #3640; time 18 hr.
For `Cc1nnc2ccc(S(=O)(=O)N(Cc3ccccc3)c3ccc(Cl)cc3)cn12`, the Inhibition is recorded as -13.98%.

For the compound `Cc1ccc(-c2ccc3nnc(CCC(=O)N4CCN(C(=O)c5ccco5)CC4)n3n2)cc1C`, the Inhibition is -0.43%.

Turning to `CCc1ccc(N(Cc2cccc(OC)c2)S(=O)(=O)c2cccn3cnnc23)cc1`, the Inhibition is reported as 2.31%.

In the case of `COc1cc(OC)c(NC(=O)Cn2nc3c(Sc4cccc(C)c4)nccn3c2=O)cc1Cl`, the Inhibition is recorded as -1.94%.

In the case of `Cc1cc(C)c(NC(=O)Cn2nc3c(SCc4ccc(Cl)cc4)nccn3c2=O)c(C)c1`, the Inhibition turned out to be 0.78%.

Turning to `COc1cccc(Sc2nc3ccccc3n3c(=O)n(CC(=O)Nc4cccc(C#N)c4)nc23)c1`, the Inhibition is reported as -6.13%.

As for `Cc1ccc(C)c(CN(c2ccc(F)c(F)c2)S(=O)(=O)c2cccn3cnnc23)c1`, the Inhibition is given as 0.2%.

With `CCc1ccccc1NC(=O)Cn1nc2c(Sc3ccccc3CC)nccn2c1=O`, the Inhibition is reported as -2.13%.

In the case of `Cc1ccc(-c2ccc3nnc(CCC(=O)NCc4ccc(Br)cc4)n3n2)cc1`, the Inhibition came to 0.41%.

With `Cc1cc(C)cc(NC(=O)Cn2nc3c4cc(-c5ccc(C)c(C)c5)nn4ccn3c2=O)c1`, the Inhibition is recorded as -4.98%.

Turning to `Cc1cccc(Sc2nccn3c(=O)n(CC(=O)N4CCN(c5ccc(F)cc5)CC4)nc23)c1`, the Inhibition is recorded as -6.75%.

Consider `CCOc1ccc(NC(=O)Cn2nc3c(Oc4cccc(OC)c4)nccn3c2=O)cc1`, for which the Inhibition came to 1.75%.

As to `Cc1ccc(NC(=O)Cn2nc3c(N4CCOCC4)nc4ccccc4n3c2=O)cc1C`, the Inhibition is given as -0.21%.

For `CSc1cccc(NC(=O)Cn2nc3c(SC4CCCCC4)nccn3c2=O)c1`, the Inhibition was -5.86%.

For the compound `CCOC(=O)c1cccc(NC(=O)CSc2nnc3ccc(C(=O)Nc4cccc(F)c4)cn23)c1`, the Inhibition is -5.71%.

With `CCOc1ccc(NC(=O)Cn2nc3c(Sc4ccccc4)nccn3c2=O)cc1`, the Inhibition is reported as -2.95%.

As to `COc1ccc(NC(=O)C(C)Sc2nnc3c(=O)n(-c4ccc(C)c(C)c4)ccn23)cc1` (stereo not given), the Inhibition was -4.16%.

As to `CCc1ccc(N(Cc2ccccc2)S(=O)(=O)c2cccn3cnnc23)cc1`, the Inhibition is -1.12%.

In the case of `Cc1ccc(-c2cc3c4nn(CC(=O)NCc5ccccc5)c(=O)n4ccn3n2)cc1C`, the Inhibition is -9.14%.

`COc1cccc(-n2ccn3c(SCC(=O)c4ccc(Br)cc4)nnc3c2=O)c1`: the Inhibition was determined as 0.58%.

Consider `COc1ccc(CN(c2ccc(F)cc2)S(=O)(=O)c2ccc3nnc(C)n3c2)cc1F`, for which the Inhibition is on record as -13.96%.

As to `CCOC(=O)c1ccccc1NC(=O)Cn1nc2c(Oc3ccc(C)cc3)nccn2c1=O`, the Inhibition is on record as -17.92%.

As to `Cc1ccccc1Oc1nccn2c(=O)n(CC(=O)Nc3cc(Cl)ccc3Cl)nc12`, the Inhibition is recorded as -4.76%.

In the case of `CCc1nnc2c(S(=O)(=O)N(Cc3cccc(C)c3)c3cccc(Cl)c3)cccn12`, the Inhibition is -7.38%.

With `Cc1c(Cl)cccc1-n1ccn2c(SCC(=O)c3c[nH]c4ccccc34)nnc2c1=O`, the Inhibition is on record as -4.84%.

For `Cc1ccc(-n2ccn3c(=O)n(Cc4cccc(F)c4)nc3c2=O)cc1C`, the Inhibition was -8.8%.

`CC(C)c1nnc2c(=O)n(CC(=O)Nc3cccc(F)c3)c3ccccc3n12`: the Inhibition came out at 3.96%.

On to `O=C(Cn1nc2c3c4c(sc3ncn2c1=O)CCCC4)NCc1ccccc1Cl`, for which the Inhibition is on record as 0.09%.

As for `Cc1ccc(F)cc1NC(=O)CSc1nc2ccccc2n2c(C)nnc12`, the Inhibition is 1.62%.

As for `Cc1nnc2c(S(=O)(=O)N(Cc3ccccc3Cl)c3ccc(F)c(F)c3)cccn12`, the Inhibition is -6.82%.

With `Cc1ccc(CN(c2ccc(C(C)C)cc2)S(=O)(=O)c2cccn3c(C)nnc23)cc1`, the Inhibition is -8.61%.

As to `Cc1ccc(NC(=O)CSc2nc3ccccc3n3c(C(C)C)nnc23)cc1Cl`, the Inhibition is on record as -6.42%.

`CC(C)Cn1c(=O)c2sccc2n2c(=O)n(CC(=O)N(C)c3ccccc3)nc12`: the Inhibition is recorded as -0.39%.

Regarding `COc1ccccc1N1CCN(C(=O)Cn2nc3ccc(-c4ccccc4)nn3c2=O)CC1`, the Inhibition is on record as -1.16%.

Regarding `COc1ccc(NC(=O)Cn2nc3cc(C)nc(Nc4ccc(F)cc4)n3c2=O)cc1F`, the Inhibition is -0.97%.

For the compound `Cc1ccc(NC(=O)CSc2nnc3ccc(C(=O)Nc4cccc(F)c4)cn23)c(C)c1`, the Inhibition is -1.6%.

`Cc1ccccc1Oc1nccn2c(=O)n(CC(=O)Nc3ccc(C#N)cc3)nc12`: the Inhibition is -0.39%.

`CC(C)c1ccc(CNC(=O)CCc2nnc3c(N4CCCCC4)nc4ccccc4n23)cc1`: the Inhibition is given as -5.19%.

Turning to `COc1ccc(-n2ccn3c(=O)n(Cc4cc(C)ccc4C)nc3c2=O)cc1Cl`, the Inhibition is reported as -0.01%.

On to `Cc1cc(C)c(NC(=O)Cn2nc3ccc(-c4ccc(C)c(C)c4)nn3c2=O)c(C)c1`, for which the Inhibition is given as -15.6%.

(Values after ChEMBL document CHEMBL4513146, “CO-ADD screening of Karazin Kharkiv National University (Ukraine) compounds”.)
